Active and inactive are the calls of the source.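 Rule for the calls, unless noted: active = NADPH fluorescence slope more negative than the mean of all samples by about 3 SD, 99.7% confidence; inactive = the rest.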
Assays:
[1] = inhibitors of TNFa-induced NFkB p65 translocation, primary screen, imaging, HUVEC, MLSMR starter and 10KST1 sets (AID 438;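 active = inhibition above 20% together with a positive visual image hit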;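 note: compound added about 3h40 before a 20 min TNFalpha stimulation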;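 for inhibition: signal is the nuclear over cytoplasmic p65 intensity ratio per well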); settings: HUVEC TNFa-induced p65 nuclear translocation; cell count: measured here: nuclei count (cytotoxicity indicator), at 2.08 µM; inhibition: at 2 µM, stronger effect = higher value, 0% TNFa-plus-vehicle, 100% no-TNFa wells
[2] = reduction of polyQ htt aggregates in cells – imaging, exon1htt(103Q)mCFP cells, high-content imaging, primary screen (AID 483;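 active = visual image review flags a hit and inhibition of aggregation exceeds 20%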;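 note: compound exposure lasted 3 days before fixation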;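 for nuclei count: percent of the per-plate median nuclei count of sample wells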); settings: exon1htt(103Q)mCFP cell line, aggregate imaging, at 2 µM; inhibition of aggregation: stronger effect = higher value; nuclei count: measured here: cell count, toxicity
[3] = endothelial E-selectin expression blockers – imaging, HUVEC, immunofluorescence, MLSMR starter and 10KST1 sets, primary screen (AID 487;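 active = visually confirmed hit in the image check and inhibition above 20%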;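 for inhibition: signal is fraction of cell area covered by stained E-selectin grains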;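 for nuclei count: 100% = median nuclei count of all wells on the same plate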); settings: HUVEC TNFalpha-induced E-selectin immunofluorescence imaging, at 2 µM; inhibition: stronger effect = higher value; nuclei count: measured here: cell number, toxicity
[4] = biological target: Voltage-gated potassium channel subunit beta-2 (Rattus norvegicus) (UniProt P62483); assay: inhibitors of rat Kvbeta2 reductase activity – biochemical, NADPH fluorescence, primary screen (AID 622;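 active = fluorescence slope higher than the sample average by over 3 SD, cut at about -0.22 in these data, passing the limit was not always enough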;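 note: slope of raw intensity against log time taken from 70 to 1610 s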); settings: recombinant KvBeta, 4-cyanobenzaldehyde reduction, at 10 µM, stronger effect = higher value
Voltage-gated potassium channel subunit beta-2 (Rattus norvegicus), sequence (P62483 whole entry, looked up): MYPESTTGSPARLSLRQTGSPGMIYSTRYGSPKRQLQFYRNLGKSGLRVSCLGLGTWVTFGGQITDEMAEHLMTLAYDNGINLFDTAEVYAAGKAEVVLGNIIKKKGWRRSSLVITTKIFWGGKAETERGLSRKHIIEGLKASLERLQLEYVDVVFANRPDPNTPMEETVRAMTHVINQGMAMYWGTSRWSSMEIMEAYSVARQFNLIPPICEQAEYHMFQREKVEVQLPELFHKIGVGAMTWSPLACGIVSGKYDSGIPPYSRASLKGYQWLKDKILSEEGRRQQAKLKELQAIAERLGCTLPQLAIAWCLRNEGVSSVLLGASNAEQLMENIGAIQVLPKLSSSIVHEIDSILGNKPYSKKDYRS

[5] = biological target: Voltage-gated potassium channel subunit beta-2 (Rattus norvegicus) (UniProt P62483); assay: enhancers of rat Kvbeta2 NADPH turnover – biochemical, NADPH fluorescence, primary screen (AID 623); settings: Recombinant KvBeta, NADPH fluorescence decrease slope, 10 min; at 10 µM; stronger effect = lower value;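 note: fluorescence intensity change per second fitted from 20 to 320 s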
[6] = biological target: Alpha-2C adrenergic receptor (Homo sapiens) (UniProt P18825); assay: compounds altering alpha2C-coupled GIRK flux – cell-based, HEK293 alpha2C/GIRK1/2, thallium flux, primary screen (AID 624;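 active = fluorescence slope after compound addition differing from the mean of all screened samples at 99.7% confidence, in either direction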;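 note: slope of fluorescence ratio to pre-addition baseline per second over 15 to 24 s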); settings: thallium flux BTC fluorescence, at 10 µM, actives lie on both sides
Alpha-2C adrenergic receptor (Homo sapiens), sequence (P18825 whole entry, looked up): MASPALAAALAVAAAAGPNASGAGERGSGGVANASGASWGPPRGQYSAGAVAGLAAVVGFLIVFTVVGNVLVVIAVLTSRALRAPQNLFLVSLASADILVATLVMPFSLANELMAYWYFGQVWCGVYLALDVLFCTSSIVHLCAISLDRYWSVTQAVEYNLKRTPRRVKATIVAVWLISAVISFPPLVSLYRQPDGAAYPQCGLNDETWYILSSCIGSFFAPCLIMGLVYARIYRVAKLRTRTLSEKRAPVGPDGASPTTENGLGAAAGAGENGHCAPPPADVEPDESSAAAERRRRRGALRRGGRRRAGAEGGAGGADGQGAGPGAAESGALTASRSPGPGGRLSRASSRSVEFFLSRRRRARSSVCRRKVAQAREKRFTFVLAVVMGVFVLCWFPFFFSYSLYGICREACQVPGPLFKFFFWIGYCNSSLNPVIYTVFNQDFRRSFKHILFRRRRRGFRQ

[7] = blockers of RIG-like receptor reporter activation – cell-based, Sendai virus stimulus, luciferase, 10K MLSCN set, TLR/RLR signaling modifier project, primary screen (AID 602276;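 active = inhibition at or above 50% at 10 µM; inactive = inhibition below 50%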;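 note: firefly luciferase from ISG56 promoter only with Renilla not read in this screen; 0% = Sendai virus plus DMSO and 100% = medium plus DMSO without virus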); settings: HEK293 RL24 IRF3 luciferase reporter, at 10 µM, stronger effect = higher value
[8] = TLR3 IRF3 reporter activation blockers – cell-based, poly I:C stimulus, luciferase, 10K MLSCN set, primary screen (AID 602277;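 active = inhibition of the reporter signal at or above 50%; inactive = inhibition below 50%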); settings: HEK293-TLR3 RL24 IRF3 luciferase reporter, at 10 µM, stronger effect = higher value

Row | Structure (SMILES) | cell count [1] | inhibition [1] | inhibition of aggregation [2] | nuclei count [2] | inhibition [3] | nuclei count [3] | fluorescence slope [4] | NADPH fluorescence slope [5] | slope [6] | inhibition [7] | inhibition [8]
1 | CCOC(=O)c1cnc(SCC)[nH]c1=O | 436 | -11.8% (inactive) | -0.2% (inactive) | 118% | -34.3% (inactive) | 117% | -0.351 (inactive) | -2.9e-05 (inactive) | 0.00558 (inactive) | 6.7% (inactive) | 27% (inactive)
2 | CCCCN=CC1=C(O)C(C(=O)OC)C(C)(C)CC1=O (stereo not drawn) | 390 | -4.3% (inactive) | 10.6% (inactive) | 106% | -21.7% (inactive) | 123% | -0.392 (inactive) | -6.2e-07 (inactive) | 0.0055 (inactive) | -0.949% (inactive) | -9.49% (inactive)
3 | Cc1ccc(Br)cc1S(=O)(=O)N1CCN(c2ccccc2)CC1 | 391 | -2.2% (inactive) | -16% (inactive) | 108% | -51.5% (inactive) | 129% | -0.463 (inactive) | -1.8e-05 (inactive) | 0.0036 (inactive) | 5.17% (inactive) | 31.3% (inactive)
4 | CC(C)Cc1nnc(NC(=O)CCC(=O)N2CCOCC2)s1 | 597 | 8.1% (inactive) | -2% (inactive) | 106% | 17.3% (inactive) | 102% | -0.422 (inactive) | -3.6e-05 (inactive) | 0.00514 (inactive) | 12.2% (inactive) | 10.8% (inactive)
5 | CC(C)C(OC(=O)c1ccco1)C(=O)NCc1ccccc1 (stereo not drawn) | 489 | 5% (inactive) | -10.8% (inactive) | 108% | -122% (inactive) | 126% | -0.443 (inactive) | 2.2e-05 (inactive) | 0.00599 (inactive) | 11.3% (inactive) | 10.5% (inactive)
6 | O=C1C2ON(c3ccc(Cl)cc3)C(c3ccco3)C2C(=O)N1c1ccccc1 (stereo not drawn) | 510 | -2% (inactive) | 15.7% (inactive) | 97% | -106% (inactive) | 107% | -0.511 (inactive) | -2.4e-05 (inactive) | 0.00581 (inactive) | -6.65% (inactive) | -3.63% (inactive)
7 | COc1ccc2nc(NC(=O)C3CCCN(S(=O)(=O)c4cccc5nsnc45)C3)sc2c1 (stereo not drawn) | 607 | -3.9% (inactive) | -14% (inactive) | 113% | 2% (inactive) | 122% | -0.455 (inactive) | 3.3e-05 (inactive) | 0.00595 (inactive) | -3.68% (inactive) | -37.1% (inactive)
8 | Cc1csc2ncc(C(=O)Nc3ccccc3Cl)c(=O)n12 | 677 | 5.8% (inactive) | -20% (inactive) | 95.1% | -12.3% (inactive) | 116% | -0.486 (inactive) | 5.1e-06 (inactive) | 0.00716 (inactive) | -29% (inactive) | -83.1% (inactive)

— PubChem BioAssay
